Compound activity from PubChem BioAssay.
Rows were chosen to be rich in hits. Some 2.1% of all compounds tested hit in one or more screens of this group.
Rpn11 inh: Rpn11 (PSMD14) deubiquitinase inhibitors, primary screen, biochemical, fluorescence polarization, uHTS. human 26S proteasome, Ub4-pepOG fluorescence polarization; 20S core pre-blocked with epoxomicin. 360,000 compounds, 0.59% hits. inhibition, % at 20 µM. 26S proteasome non-ATPase regulatory subunit 14 (Homo sapiens), O00487;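 active = inhibition at 20 µM, scaled to each plate's controls, above about 33%, limit read from the data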
Target sequence (O00487 whole entry, looked up): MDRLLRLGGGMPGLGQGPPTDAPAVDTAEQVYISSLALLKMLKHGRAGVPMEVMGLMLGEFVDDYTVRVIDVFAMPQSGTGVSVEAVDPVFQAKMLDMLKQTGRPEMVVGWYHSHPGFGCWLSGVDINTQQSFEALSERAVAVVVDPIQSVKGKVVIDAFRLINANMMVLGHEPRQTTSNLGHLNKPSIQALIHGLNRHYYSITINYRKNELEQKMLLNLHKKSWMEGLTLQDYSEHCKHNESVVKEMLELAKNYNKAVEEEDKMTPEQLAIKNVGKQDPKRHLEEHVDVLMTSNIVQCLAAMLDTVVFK
TPT1 inhibitor: Candida albicans TPT1 enzyme inhibitors, primary screen, biochemical, fluorescence polarization | recombinant caTPT1, FP RNA substrate dephosphorylation | inhibition, % at 5 µM | 300,000 compounds, 0.81% hits | AID 1962, 2009;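 active = inhibition above the mean of all tested compounds plus 3 SD, set per screening campaign, cut at about 24% in these data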;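 also: plate controls were DMSO alone for no effect and ferristatin control at 100 nM for full effect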
Myeloid diff MLP: induction of myeloid progenitor differentiation, primary screen, cell-based, flow cytometry, MLPCN library; ER-HoxA9 myeloid progenitors, lysozyme-GFP differentiation; calls only at 10 µM; 360,000 compounds, 1% hits;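 active = normalized GFP-positive differentiation at or above the plate's own cutoff, the solvent-only control mean plus 3 SD; inconclusive = no clear call, values can overlap the other calls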;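 also: cells exposed to compound for four days before flow analysis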
HNF4A DNA FP: change in binding of human HNF4A to DNA, primary screen, biochemical, fluorescence polarization, FITC-DNA | Hepatocyte nuclear factor 4-alpha (Homo sapiens), P41235 | AID 1224865, 2016 | activity change, % at 10 µM | 360,000 compounds, 0.3% hits | 1 h; in the data active = activity change above about 30%, passing the limit was not always enough
caTPT1 confirm: Candida albicans TPT1 inhibitors, confirmation, biochemical, fluorescence polarization, triplicate | recombinant caTPT1, RNase T1 coupled | 2,400 compounds, 74% hits | inhibition, % at 5 µM | AID 2149, 2009 | shares compounds with TPT1 inhibitor;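 active = inhibition above the primary screen limit, the mean inhibition of all tested compounds plus 3 SD, cut at about 25% in these data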
RNase T1 inh: RNase T1 inhibitors, counter-screen for TPT1 inhibitor project, biochemical, fluorescence polarization. shares compounds with TPT1 inhibitor. RNase T1 cleavage, 1536-well. inhibition, % at 5 µM. 2,400 compounds, 83% hits;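 active = inhibition above the solvent-only control well mean plus 3 SD, limit set per screening run, cut at about 23% in these data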;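 also: plate controls were DMSO wells with enzyme for no effect and wells without RNase T1 for full effect; inhibitors block cleavage so intact labeled substrate keeps polarization high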
Target sequence (P00651 whole entry, looked up): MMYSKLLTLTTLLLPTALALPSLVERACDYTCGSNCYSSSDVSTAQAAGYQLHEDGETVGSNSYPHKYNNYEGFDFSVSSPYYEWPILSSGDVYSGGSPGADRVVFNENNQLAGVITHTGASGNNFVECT
Rpn11 inh conf: Rpn11 (PSMD14) deubiquitinase inhibitors, confirmation, biochemical, fluorescence polarization, single concentration | shares compounds with Rpn11 inh | purified human 26S proteasome, Ub4-pepOG fluorescence polarization; proteasome pretreated with epoxomicin | inhibition, % at 20 µM | 1,900 compounds, 29% hits | AID 602318, 2012
MMP-2 inh: MMP-2 enzyme inhibition, confirmation, counter-screen for RPN11 inhibitor project, biochemical, fluorescence, single concentration | shares compounds with Rpn11 inh | recombinant MMP-2, FRET peptide cleavage fluorescence | inhibition, % at 20 µM | 1,900 compounds, 4% hits | AID 602330, 2012;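 also: human MMP-2 activated beforehand with APMA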
Thrombin FP: bovine thrombin protease inhibition, confirmation, counter-screen for Rpn11 inhibitor project, biochemical, fluorescence polarization, single concentration | shares compounds with Rpn11 inh | bovine thrombin cleavage of Ub4-pepOG | inhibition, % at 20 µM | 1,900 compounds, 13% hits | AID 602333, 2012;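 active = mean inhibition at least 40% at 20 µM, or signal 3 deviations below plate average, so some actives read negative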;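 also: plate controls were thrombin with DMSO for no effect and buffer wells lacking thrombin for full effect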
HNF4a DNA conf: change in HNF4A binding to DNA, retest, confirmation, biochemical, fluorescence polarization, FITC-DNA | shares compounds with HNF4A DNA FP | 1 h | activity change, % at 12.5 µM | 210 compounds, 99% hits; call rule not given here
The depositor's hits bear a star; i = inactive; ? = inconclusive; · = no result given; + = active, no number. Rule as the data show it, unless noted: active = inhibition above about 40%; inactive = the rest.

SMILES	Rpn11 inh	TPT1 inhibitor	Myeloid diff MLP	HNF4A DNA FP	caTPT1 confirm	RNase T1 inh	HNF4a DNA conf	others
Oc1ccc(/C=C/c2ccc3cccc(O)c3n2)cc1Br	·	48*	i	44*	63*	70*	76*
Fc1ccc(Nc2cccc3nccnc23)cc1	4	2	i	3	·	·	·
COc1nc(OC)nc(N2CCC(NC(=O)C(Cc3cccc(OC)c3OC)NC(C)=O)CC2)n1 (stereo not given)	-7	-3	i	0	·	·	·
CC(C)=CC1C(C(=O)Nc2ccc(S(=O)(=O)N3CCOCC3)cc2)C1(C)C (stereo not given)	2	-5	i	-1	·	·	·
Cn1cccc1/C=C1\SC(=S)N(CC(=O)O)C1=O	·	108*	i	80*	115*	129*	117*
COc1cc(/C=C2\SC(=S)N(C(Cc3ccccc3)C(=O)O)C2=O)ccc1O (stereo not given)	103*	33*	i	35*	37*	49*	·	Rpn11 inh conf=62*;MMP-2 inh=-17;Thrombin FP=79*
CC(C)N(C(=S)Nc1cccnc1)c1ccccc1	1	1	i	3	·	·	·
C=CCn1c(SCc2nc3sc4c(c3c(=O)[nH]2)CCCC4)nc2ccccc2c1=O	·	27*	i	49*	48*	62*	65*
COc1cccc(-n2cc(CN(C)Cc3nc(Cc4ccccc4)no3)cn2)c1	0	-6	i	3	·	·	·
CCN1CCc2c(sc(NC(=O)c3ccc4ccccc4c3)c2C(N)=O)C1	·	65*	?	38*	80*	89*	65*
CSc1nsc(/C=C/Nc2ccc(C(=O)O)cc2)c1C#N	68*	31*	i	49*	43*	53*	45*	Rpn11 inh conf=53*;MMP-2 inh=-7;Thrombin FP=42*
CCCCN(CCCC)c1nc2ccccc2nc1C(C#N)C(=O)NCCCOC (stereo not given)	·	8	i	-1	·	·	·
CCOC(=O)Cc1csc(NC(=O)c2sc3nc4ccc(C)cc4cc3c2N)n1	61*	26*	i	38*	51*	62*	·	Rpn11 inh conf=77*;MMP-2 inh=-42;Thrombin FP=41*
O=C1NC(=O)/C(=C/c2ccc(N3CCOCC3)o2)N1	4	-9	i	28	·	·	·
CCOc1ccc2cc(/C=C/C(=O)c3ccco3)c(Cl)nc2c1	·	37*	+	34*	57*	68*	36*
COc1ccc(C(=O)/C=C/c2cn(CC(O)CN3CCOCC3)c3ccccc23)cc1 (stereo not given)	·	51*	i	42*	45*	57*	75*
COc1ccc(C2NN=C(c3c[nH]c4ccccc34)C2O)cc1 (stereo not given)	94*	73*	i	57*	65*	78*	89*
COc1cc(/C=C2/C(=O)NN(c3ccc(Cl)c(Cl)c3)C2=O)cc([N+](=O)[O-])c1O	12	13	i	-2	·	·	·
O=C1[C@@H](Oc2ccccc2)[C@@H](c2cnc3ccccc3c2)N1c1ccccc1	2	·	i	-1	·	·	·
C=CCSc1nnc(C)c(/C=C/Nc2ccc(Cl)cc2)n1	·	155*	?	51*	133*	129*	38*
Cc1ccnc(NC2(C(F)(F)F)N=C(c3ccccc3)NC2=O)c1 (stereo not given)	1	-2	i	-5	·	·	·
CC1(C)Cc2c(sc3[nH]c(=O)n(CC(=O)NCC4CCCO4)c(=O)c23)CO1 (stereo not given)	-10	-2	i	0	·	·	·
CCOc1cc(/C=C2\N=C3CCCCCN3C2=O)ccc1O	·	43*	i	49*	58*	60*	71*
CCCc1cc(=O)n2nc(N3CCC(C(=O)N4CCN(c5ccc(OC)cc5)CC4)CC3)sc2n1	-7	-2	i	3	·	·	·
NC(=O)C1CCN(c2ccc3c(c2)S(=O)(=O)c2ccccc2C3=O)CC1	·	31*	i	47*	38*	48*	67*
SMILES	Rpn11 inh	TPT1 inhibitor	Myeloid diff MLP	HNF4A DNA FP	caTPT1 confirm	RNase T1 inh	HNF4a DNA conf	others
COc1ccc(C(=O)NCCS(=O)(=O)N(C)C2CCCCC2)cc1	-2	-4	·	-1	·	·	·
Cc1onc(-c2ccccc2)c1C(=O)Nc1sccc1C#N	·	83*	i	44*	91*	99*	65*
CC1CCN(c2ccc3c(c2)S(=O)(=O)c2ccccc2C3=O)CC1	·	65*	i	58*	80*	88*	71*
COc1ccc(CCCNC(=O)C2CCC(=O)N(CC3CCCCC3)C2)cc1 (stereo not given)	-10	2	i	-1	·	·	·
COc1ccc(C)cc1S(=O)(=O)N1CCN(C(=O)c2ncoc2-c2cccc(F)c2)CC1	-4	1	i	-1	·	·	·
Cc1ccc2nc(SCC(=O)N3CCC(C)CC3)nc(=O)n2c1	0	4	i	5	·	·	·
COc1ccccc1CNC(=O)C1CCN(S(=O)(=O)c2ccc3c(c2)C(C)(C)C(=O)N3C)CC1	-5	1	i	-2	·	·	·
O=Cc1cn(CC(O)CN2CCCCC2)c2ccccc12 (stereo not given)	0	-1	i	3	·	·	·
COc1ccc(C(=O)CC(=O)C(=O)Nc2ccc(Cl)cc2)cc1	-6	-1	i	2	·	·	·
O=C1c2ccccc2[C@@H]2Cc3csc[n+]3[C@H]12	·	·	i	2	·	·	·
O=C(Nc1ccc(S(=O)(=O)Nc2nccs2)cc1)c1ccc(N2C(=O)c3ccccc3C2=O)cc1	68*	41*	i	53*	65*	77*	66*	Rpn11 inh conf=91*;MMP-2 inh=-29;Thrombin FP=46*
COc1ccc(-c2nnc(C)c3nocc23)cc1	89*	67*	i	56*	60*	69*	63*	Rpn11 inh conf=48*;MMP-2 inh=-5;Thrombin FP=40
